Measurements from PubChem BioAssay.

Assay: binders of probe aHhip on microarray, primary screen, stem cell growth factor project, biochemical, small-molecule microarray, fluorescence 635/667 (AID 1087);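 also: score merges spot fluorescence at 667nm with spot signal to noise ratio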
Settings: higher = more signal
Compound `CCOC(=O)C[C@H]1[C@H](OC(=O)Cc2ccc3c(c2)OCO3)[C@@H](NC(=O)c2ccc3ccccc3c2)c2cc(OCCCO)ccc2N1C(=O)Cc1ccc(OC)cc1` has a composite z-score of 0.0274. `O=C(NCc1ccccc1)c1ccc(Br)cc1[N+](=O)[O-]` gave a composite z-score of -0.114. In the case of `CC(C)(C)OC(=O)CC[C@]1(C(=O)N2CCCCC2)N=C(c2ccc(OCCCO)cc2)O[C@H]1c1ccccc1`, the composite z-score is reported as -0.299. With `C=CCNC(=O)[C@@H]1[C@H]2C(=O)O[C@H](c3ccccc3)[C@H](c3ccccc3)N2[C@H](c2ccc(OCCO)cc2)[C@@]12C(=O)N(C(=O)OCCOC)c1ccc(C#CC3(O)CCCCCC3)cc12` the composite z-score was -0.322. Compound `CCCC=C(CCC)[C@@H](NS(=O)(=O)c1ccc(C(F)(F)F)cc1)c1ccc(-c2ccccc2)cc1` has a composite z-score of 2.14. In the case of `NC(=O)NCC#Cc1ccc2c(c1)[C@]1(C(=O)N2)[C@H](C(=O)N2CCCCCCC2)[C@H]2C(=O)O[C@H](c3ccccc3)[C@H](c3ccccc3)N2[C@@H]1c1ccccc1OCCO`, the composite z-score is reported as 0.526. With `C=C[C@H](OC)[C@@H](OC(=O)Nc1ccc(SC)cc1)c1ccc(O)c(F)c1` the composite z-score was 0.109. For `CO[C@H]1COC(=O)CC=C[C@H](C)COC(=O)[C@@H](OCc2ccccc2)C=C[C@@H]1C`, the composite z-score was -0.12. `CC(C)C[C@@H]1NC(=O)[C@H]2C[C@@H](C(=O)NCCCCCC[N+](C)(C)C)[C@@H](c3ccc(O)cc3)N2C1=O` showed a composite z-score of -0.0994. With `CO[C@H]1COC(=O)[C@@H](C)NC(=O)CC=C[C@@H](C)[C@H](OC)COC(=O)CC=C[C@@H]1C` the composite z-score was 0.0596. Work on `C=CC[C@@]12N=C(c3ccc(OCCCO)cc3)O[C@@H]1c1ccccc1CN(Cc1ccccc1)C2=O` yielded a composite z-score of -0.138. Compound `COc1ccc([Si](C)(C)[C@@H]2[C@@H](CC(=O)N(CCO)Cc3ccccc3)O[C@]3(C(=O)N(Cc4cccc(N5CCC5=O)c4)c4ccccc43)[C@H]2C)cc1` has a composite z-score of 0.0373. `CN(C)CCCC[C@@H]1NC(=O)[C@@H]2C[C@H](C(=O)O)[C@H](c3ccc(O)cc3)N2C1=O` gave a composite z-score of -0.279. With `CCOC(=O)C1=CCC(c2cccc3ccccc23)N(S(=O)(=O)c2ccc(C)cc2)C1` (centres undefined) the composite z-score was -0.0237. With `CO[C@@H]1COC(=O)CC=C[C@@H](C)[C@H](OC)COC(=O)CC=C[C@H]1C` the composite z-score was -0.16. For `C=C(COC)/C(=C/C[C@H](OC(C)=O)c1ccc(OCCO)cc1)c1cnc2ccccc2c1`, the composite z-score was 0.176. With `CO[C@H]1O[C@H](CO)[C@@H](OC(=O)Nc2ccc(Oc3ccccc3)cc2)[C@H](OC(=O)Nc2ccccc2-c2ccccc2)[C@H]1OC(=O)Nc1ccccc1-c1ccccc1` the composite z-score was -0.0672. `CCC1=C2CN(Cc3ccccc3Br)[C@@H]([C@@H](O)Cc3ccccc3)C2C=CCC1` (some centres undefined) showed a composite z-score of 0.0881. `[N-]=[N+]=NCc1ccccc1C[C@@]1(C(=O)N2CCOCC2)N=C(c2ccc(OCCCO)cc2)O[C@@H]1c1ccccc1N=[N+]=[N-]` showed a composite z-score of -0.146. Work on `C=CC(=O)O[C@@H](Cc1ccccc1)[C@H]1C2C=CCCC=C2CN1Cc1cccc(Cl)c1` (some centres undefined) yielded a composite z-score of 0.176. `NC(=O)[C@H]1[C@@H]2C(=O)O[C@@H](c3ccccc3)[C@@H](c3ccccc3)N2[C@@H](c2ccc(O)cc2)[C@]12C(=O)Nc1ccc(C#CCCO)cc12` gave a composite z-score of -0.251. In the case of `NC(=O)NCC#Cc1ccc2c(c1)[C@]1(C(=O)N2)[C@H](C(N)=O)[C@H]2C(=O)O[C@H](c3ccccc3)[C@H](c3ccccc3)N2[C@@H]1c1ccccc1OCCO`, the composite z-score is reported as -0.0645. Compound `C=CC[C@]1(C(N)=O)N=C(c2ccc(OCCCO)cc2)O[C@H]1c1ccccc1CN=[N+]=[N-]` has a composite z-score of -0.0994. Work on `C[N+](C)(C)CCCCNC(=O)[C@@H]1C[C@@H]2C(=O)N3CCC[C@H]3C(=O)N2[C@@H]1c1cccc(OCCO)c1` yielded a composite z-score of 0.171. For `O=C1O[C@H](c2ccccc2)[C@H](c2ccccc2)N2[C@H]1[C@@H](C(=O)Nc1nc3ccccc3s1)[C@]1(C(=O)Nc3ccc(C#CC4(O)CCCCCC4)cc31)[C@H]2c1ccc(O)cc1`, the composite z-score was 0.0623. Work on `COc1ccc(C(O)C2C=CC3C(=O)N(C)C(=O)C3N2N2CCCCC2)cc1OCc1ccccc1` (centres undefined) yielded a composite z-score of 0.232. `CC1=C([C@H](O)CCc2ccccc2)[C@H](CO)[C@@H]2C(=O)N(Cc3ccccc3)C(=O)[C@@H]2C1` gave a composite z-score of -0.174. For `C=C[C@H](OC)[C@@H](OC(=O)Nc1ccc(SC)cc1)c1ccc(OC)c(O)c1`, the composite z-score was -0.0994. With `CC(C)(C)OC(=O)CC[C@@]1(C(=O)NCc2ccccc2)N=C(c2ccc(OCCCO)cc2)O[C@@H]1c1ccccc1` the composite z-score was -0.304.
